# Screening data: PubChem, National Center for Advancing Translational Sciences (NCATS)
# Only a selection was taken, and hits are over-represented in it overall.
# Eya2 inh: Eya2 (human) phosphatase inhibition | recombinant Eya2, OMFP fluorescence dephosphorylation (OMFP is methylfluorescein phosphate) | Potency, µM (highest dose often 76.9 µM), without a hit: at the top dose activity, negative = inhibition, most hits filed as inhibitors | 330,000 compounds, 0.006% hits | AID 488837; further: on the % scale 0 is the no-effect control and ±100 the full control effect
# Target sequence (O00167 whole entry, looked up): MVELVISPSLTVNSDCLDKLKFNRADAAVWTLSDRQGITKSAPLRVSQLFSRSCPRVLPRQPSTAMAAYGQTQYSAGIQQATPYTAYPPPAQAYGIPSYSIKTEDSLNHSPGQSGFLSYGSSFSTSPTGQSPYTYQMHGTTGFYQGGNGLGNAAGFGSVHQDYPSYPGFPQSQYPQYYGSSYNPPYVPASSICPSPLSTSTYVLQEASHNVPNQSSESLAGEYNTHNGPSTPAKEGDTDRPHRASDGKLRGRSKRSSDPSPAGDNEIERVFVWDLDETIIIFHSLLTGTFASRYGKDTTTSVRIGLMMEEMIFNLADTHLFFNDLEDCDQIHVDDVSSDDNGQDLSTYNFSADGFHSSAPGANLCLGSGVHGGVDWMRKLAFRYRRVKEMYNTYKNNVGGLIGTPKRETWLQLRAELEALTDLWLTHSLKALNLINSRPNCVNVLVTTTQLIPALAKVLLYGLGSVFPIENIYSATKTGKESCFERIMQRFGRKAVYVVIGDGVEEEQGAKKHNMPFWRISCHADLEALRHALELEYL
#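 Eya2 (0.2 uM) preincubated 10 min at ambient with compound, then OMFP substrate added at 50 uM; 10 min reaction in 50 mM HEPES pH 7.5, 50 mM NaCl, 5 uM MgCl2, 0.05% BSA, 1 mM DTT. Fluorescence read at Ex 485/Em 525 nm.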
# ClpP mod: qHTS Assay for Activators of ClpP; Potency, µM (titrated, usually from 57.5 µM), inactives show at the top dose activity change, negative = active; ATP-dependent Clp protease proteolytic subunit (Bacillus subtilis (strain 168)), P80244; AID 651965, 2013; 340,000 compounds, 1.9% hits; purified B. subtilis ClpP, FRET peptide cleavage, 20 min; active means well fitted falling curve with a large enough effect; inconclusive means small, poorly fitted or top-dose-only effect; inactive means no such curve, though single readings can be large or run the other way; further: the source files actives as falling curves though it sought activators and does not explain the sign; nearly all actives have a fitted effect of over 65% in size
# Target sequence (P80244 whole entry, looked up): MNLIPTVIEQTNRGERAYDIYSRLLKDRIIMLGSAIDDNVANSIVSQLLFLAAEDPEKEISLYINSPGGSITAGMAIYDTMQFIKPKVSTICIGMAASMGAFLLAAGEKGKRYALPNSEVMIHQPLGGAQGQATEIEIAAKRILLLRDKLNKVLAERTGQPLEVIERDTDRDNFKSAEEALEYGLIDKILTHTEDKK
#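 Purified B. subtilis ClpP, 10 microg/mL final in Tris/HCl pH8 with KCl, BSA, glycerol and Tween-20, cleaved an Abz/nitrotyrosine-quenched decapeptide. Fluorescence (ex 320, em 430) was read at 0 and 20 min at room temperature. Delta was normalized to 5.8 microM ADEP and DMSO/no-enzyme controls.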
# MmCpn inh: inhibitors of Methanococcus maripaludis chaperonin TRiC (MmCpn). purified Mm-Cpn ATPase, ADP Transcreener TR-FRET. Potency, µM (highest dose often 76.9 µM), without a hit: at the top dose activity, negative = inhibition, usual class: inhibitors. 330,000 compounds, 0.031% hits. AID 504842; further: on the % scale 0 is the no-effect control and ±100 the full control effect; nearly all actives have a fitted effect of over 80% in size
#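 ATPase turnover read by TR-FRET ADP competition (Eu cryptate antibody/ADP-d2, 665/590 nm): 10uM ATP final, 25nM Mm-CPN final, 30 min 37degC after 10-min compound preincubation, pH 7.4 Tris/KCl/MgCl2/DTT buffer.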
# USP2a block: inhibitors of human ubiquitin-specific protease USP2a. O75604. USP2 core, Ub-CHOP2 coupled fluorogenic reporter, 485/531. Potency, µM (highest dose often 38.3 µM), inactives show at the top dose activity change, negative = inhibition, usual class: inhibitors. 330,000 compounds, 0.01% hits. AID 463254;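 further: plate controls were DMSO wells for no effect and full inhibition by NEM control for full effect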
#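 USP2 core (10nM final) preincubated 30min RT with compound in 20mM Tris-HCl pH 8.0, 2mM CaCl2, 2mM beta-mercaptoethanol, 0.05% CHAPS; 25nM Ub-CHOP2 plus 25nM reporter substrate added, fluorescence (Ex485/Em531) read after 60min.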
# a7 integrin act: integrin-mediated muscular dystrophy alleviation activation | alpha7betagal myoblasts, beta-gal FDG fluorescence, 48 h | 350,000 compounds, 0.064% hits | AID 624291 | Potency, µM (highest dose often 38.3 µM), without a hit: top-dose activation, actives largely listed as activators;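 further: 100% = response of the positive control SU9516; nearly all actives have a fitted effect of over 60% in size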
#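 Alpha7betagal+/- myoblasts (passage 13) were plated 16-24 hr, then exposed to compounds (1:260 dilution of DMSO stock) for 48 hours at 37C. After MPER lysis, β-galactosidase reporter activity was read as FDG fluorescence (ex 480/em 540) after 30 minutes.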
# p53 reactivator: re-activators of mutant p53. H1299 p53-A138V BP100-luciferase reporter, luminescence, 24 h. Potency, µM (doses to about 92.2 µM), for inactives: at the top dose activity change, positive = activation, actives largely listed as activators. 320,000 compounds, 0.063% hits; further: % of control where 0% means no effect; nearly all actives have a fitted effect of over 45% in size
#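 p53-null H1299 cells stably carrying temperature-sensitive p53-A138V and a BP100-luciferase reporter were pinned with compounds (4-point, 1:5 series) and held 24 hrs at 37 deg C. Luminescence was read 10 min after detection reagent.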
# An asterisk follows results filed as active; u = inconclusive; x = no result given; [ ] = remark or other dose. Unless noted, the call rests on the fitted dose curve; in most records, active means well fitted curve in the direction sought with a large enough effect; inconclusive means small, poorly fitted or top-dose-only effect, or another doubt; inactive means no such curve, though single readings can be large; an effect the other way counts as inactive or inconclusive. Potency means the concentration at half of the fitted maximal effect.
SMILES,Eya2 inh,ClpP mod,MmCpn inh,USP2a block,a7 integrin act,p53 reactivator
O=CC(=O)c1ccc(Br)cc1,x,1%,x,x,x,x
COc1ccc(OCC(=O)OCC(=O)NCc2ccco2)cc1,-1%,28µM*,2%,5%,-4%,1%
Nc1c(C(=O)NCCN2CCOCC2)c2nc3ccccc3nc2n1-c1ccccc1,-11%,11µM*,-8%,-7%,4%,-8%
N#CC1=C(N)SC(N)=C(C#N)C1Cc1ccccc1,19%[15.4 µM],-22%,-5%,4%,-39%,7%
COc1ccc2oc(C(=O)OCC(=O)Nc3ccc(N4CCOCC4)cc3)c(C)c2c1,5%,32µM*,-2%,-1%,2%,9%
Cc1nnc(NC(=O)CSc2nnc(CNC(=O)c3ccccc3F)n2C(C)C)s1,x,x,x,x,8%,x
CCOC(=O)c1ccccc1NC(=O)Cn1c2ncccc2c(=O)n1-c1ccccc1,x,11µM*,x,x,x,x
CCC(=O)N1CCc2cc(CNS(=O)(=O)c3ccccc3F)ccc21,x,2%,x,x,x,x
Cc1cc2c(s1)c1c(n2C)C(=O)N(Cc2ccccc2F)C1,-27%,x,0%,-2%,x,x
CC(=O)N1CCCc2cc(S(=O)(=O)N(C)CC(=O)Nc3cccc(Cl)c3C)ccc21,x,-3%,x,x,x,x
COc1ccccc1-c1ccc(/C=C2/C=C(CC(C)C)OC2=O)o1,20%,35µM*,-6%,1%,16%,15%
CSc1ccc(/C=C2\C=C(C(O)c3ccc(SC)cc3)c3ccccc32)cc1 (centres undefined),x,0%,x,x,x,x
Nc1c(C(=O)NCc2ccco2)c2nc3ccccc3nc2n1CCc1ccc(F)cc1,-41%,16µM*,-6%,-7%,-43%,-9%
CSc1cccc(NC(=O)CSc2ncccc2C(=O)Oc2cccc([N+](=O)[O-])c2)c1,15%,-1%,-2%,2%,0%,u
CCOc1ccc(/C=C/c2ccnc3ccccc23)cc1OCC,x,-10%,x,x,x,x
CCn1c(NCCO)nc2c(c1=O)C(C)(CC)Cc1ccccc1-2 (centres undefined),-1%,1%,-4%,-1%,-15%,-5%
Cc1cccc(Nc2nnc(SCC3CCCCO3)s2)c1C (centres undefined),5%,10µM*,3%,-7%,1%,u
COc1ccc(NC(=O)CCC(=O)Nc2ccc3nc(N4CCOCC4)cc(C)c3c2)c(OC)c1,5%,x,1%,2%,33%,9%
Cc1nc2n(c(=O)c1CCN1CCC(c3noc4cc(F)ccc34)CC1)CCC[C@@H]2O,x,-1%,x,x,x,x
CCN(CC)CCCN(Cc1cc2cc3c(cc2[nH]c1=O)OCCO3)C(=O)Nc1ccccc1,-4%,20µM*,u,1%,-24%,1%
COc1cc2c(NC3CCN(C)CC3)nc(N3CCCN(C)CC3)nc2cc1OCCCCN,x,4%,x,x,x,x
COc1ccc(CCNC(=O)COC(=O)CCC(=O)c2ccc(F)cc2)cc1OC,10%,32µM*,1%,0%,-5%,4%
Cc1ccc(C(=O)OCC(=O)c2ccccc2)cc1,5%,14µM*,1%,-4%,11%,u
Cc1ccccc1S(=O)(=O)N1CCN(c2nc(-c3cccs3)nc3ccccc23)CC1,x,-10%,x,x,x,x
CCCCn1c(=O)nc2n(-c3ccccc3)c3ccccc3cc-2c1=O,-11%,25µM*,-1%,1%,-18%[7.66 µM],-5%
SMILES,Eya2 inh,ClpP mod,MmCpn inh,USP2a block,a7 integrin act,p53 reactivator
CCCCOc1ccc(-c2nnc(-c3ccncc3)o2)cc1,8%,16µM*,0%,1%,7%,u
CCOC(=O)COc1ccc2c(c1)C(=O)CC(C)(C)O2,21%,28µM*,-1%,-1%,-8%[7.66 µM],0%
Cn1ncc(Cl)c1C(=O)N1CCN(c2ccc(Cl)c(Cl)c2)CC1,-3%,16µM*,-1%,-3%,-24%,-26%
CCOC(=O)c1c(NC(=O)c2ccccc2C(=O)O)sc2c1CCCC2,11%,-1%,-1%,1%,8%,x
O=C(Nc1cccc(F)c1)C1CCN(C(=O)c2ccc(Cl)cc2)CC1,14%,25µM*,2%,2%,-6%,-4%
CCN1CCn2c3c(c4cc(C)ccc42)CCCC31 (centres undefined),7%,28µM*,0%,-3%,6%,12%
Cc1cc(C)nc(SCc2nc3nc(C)cc(C)n3c2Br)n1,2%,28µM*,-3%,-2%,-30%,-4%
COc1ccc2oc(C(=O)OC(C)C(=O)NCc3ccccc3)c(C)c2c1 (centres undefined),-15%,x,-7%,2%,-6%,-6%
Cc1cc2nn(-c3cccc4ccccc34)nc2cc1NC(=O)c1cccs1,-4%,14µM*,-19%,-7%,-10%,2%
COc1ccc(C(=O)N/N=C/c2ccc3cccc(OCc4ccccc4)c3n2)cc1,u,3.2µM*,-3%,-12%,-39%,u
CC(C)=CCN1CCN(Cc2cccn2-c2ccccn2)CC1CCO (centres undefined),-9%,28µM*,u,3%,-11%,-3%
N#C/C(=C\c1ccc(Cl)cc1)c1nc(-c2cc3ccccc3oc2=O)cs1,x,-1%,x,x,x,x
O=C(COC(=O)Cn1nnc(-c2ccccc2)n1)Nc1ccccc1Br,4%,x,0%,0%,-21%,-6%
C=CCc1c(C)nc(-c2ccccc2)nc1N/N=C/c1ccccc1,-4%,0%,-1%,2%,11µM*,u
N#Cc1c(N)c(C#N)c(-c2ccc3c(c2)OCO3)c2c1CCCC2,-9%,32µM*,2%,0%,-1%,-4%
CCC(=O)Nc1cccc(C(=O)/C=C/c2ccccc2)c1,2%,16µM*,0%,2%,-55%,-11%
O=C(c1ccc(Cl)cc1)C1CCCN(Cc2cccn2-c2cccnc2)C1 (centres undefined),-3%,x,-6%,1%,-43%,4%
Cc1oc2cc(O)ccc2c(=O)c1Oc1ccc(F)cc1,u,4%,-3%,-1%,-13%,-3%
O=C(CSc1ccc(Cl)cc1)N1CCN(c2ccc([N+](=O)[O-])cc2Cl)CC1,3%,0%,1%,-1%,-5%,-4%
CC(=O)N1CCc2cc(S(=O)(=O)NC(Cc3ccccc3)C(=O)Nc3cccc(C)c3)ccc21 (centres undefined),x,-1%,x,x,x,x
Cc1c(NC(=S)N/N=C/c2ccc(N(C)C)cc2)c(=O)n(-c2ccccc2)n1C,-6%,32µM*,-2%,-1%,28%,2%
O=C(NCc1ccccc1)Nc1cccn(Cc2ccc(F)cc2)c1=O,-3%,32µM*,-3%,2%,-7%,-4%
Nc1nc2ccccc2nc1N,2%,14µM*,-3%,2%,8%,7%
